Common to all, as to assay type: functional
The target of experiment [1] is Solute carrier family 2, facilitated glucose transporter member 1 (Homo sapiens) (UniProt P11166). The experiment is described as follows: ST_JUDE_LEISH: Cytotoxicity at 2uM final concentration against transgenic Leishmania Mexicana promastigotes LmGLUT1 that are glucose transport deficient and complemented with the human glucose transporter GLUT1. Activity is measured by DNA content using SYBR green in vitro.

Experiment [2] addresses Hexose transporter 1 (Plasmodium falciparum) (UniProt O97467). In words: ST_JUDE_LEISH: Cytotoxicity at 2uM final concentration against transgenic Leishmania Mexicana promastigotes LmPfHT that are glucose transport deficient and complemented with the Plasmodium falciparum hexose transporter. Activity is measured by DNA content using SYBR green in vitro.
In experiment [3] the target is Glucose transporter (Leishmania mexicana) (UniProt O61059). In words: ST_JUDE_LEISH: Cytotoxicity at 2uM final concentration against transgenic Leishmania Mexicana promastigotes LmGT2 that are glucose transport deficient and complemented with the L. Mexicana glucose transporter 2. Activity is measured by DNA content using SYBR green in vitro.

Solute carrier family 2, facilitated glucose transporter member 1 (Homo sapiens), sequence (P11166 whole entry): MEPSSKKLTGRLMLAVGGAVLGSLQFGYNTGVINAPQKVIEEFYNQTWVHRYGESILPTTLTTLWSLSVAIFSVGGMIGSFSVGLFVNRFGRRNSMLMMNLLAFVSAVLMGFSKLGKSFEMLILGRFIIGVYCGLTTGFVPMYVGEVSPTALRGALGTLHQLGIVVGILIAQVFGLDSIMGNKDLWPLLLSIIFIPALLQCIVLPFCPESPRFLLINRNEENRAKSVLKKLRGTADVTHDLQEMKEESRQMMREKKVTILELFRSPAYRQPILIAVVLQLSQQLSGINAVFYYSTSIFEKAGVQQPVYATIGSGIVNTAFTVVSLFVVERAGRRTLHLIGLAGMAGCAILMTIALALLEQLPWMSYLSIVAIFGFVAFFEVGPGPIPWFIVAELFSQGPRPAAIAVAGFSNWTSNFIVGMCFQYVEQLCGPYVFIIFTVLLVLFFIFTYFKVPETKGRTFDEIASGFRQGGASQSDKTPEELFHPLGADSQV

Turning to `O=C(Nc1cccc(-c2cccc(-c3nc4cc(F)ccc4[nH]3)c2)c1)c1ccoc1`, the inhibition (in general, the relative decrease from the control value, in per cent) came to 2.86% in experiment [1], 1.64% in experiment [2] and 4.95% in experiment [3].
The matching figures for `FC(F)(F)c1cnc(Sc2nnc(-c3ccco3)o2)c(Cl)c1`: 17.1%, 12.9% and 11.8%.
In the same order, the values of `COc1ccc(CN2CCCC(OC(c3ccc(F)cc3)c3ccc(F)cc3)C2)c(O)c1` (stereo unspecified) are 9.08%, 8.89% and 9.65%.
`COc1cc(NC(=O)Nc2ccc(Br)cc2C(=O)Nc2ccc(Br)cc2)cc(OC)c1OC`: the figures for the inhibition in experiment [1], in experiment [2] and in experiment [3] were 5.51%, 4.2% and 5.3%, respectively.
For the compound `O=C(Nc1ccc(Cl)cc1)N1CCN(C2CCCCC2)CC1`, the inhibition is 4.49% in experiment [1], 2.78% in experiment [2] and 3.2% in experiment [3].
In the case of `CC(c1cccc(Nc2nccc(-c3c(-c4cccc(NC(=O)c5c(F)cccc5F)c4)nn4ccccc34)n2)c1)S(C)(=O)=O` (stereo unspecified), the figures for the inhibition in experiment [1], in experiment [2] and in experiment [3] were 3.25%, 2.14% and -0.68%, respectively.
Regarding `COC(=O)c1cccc(CNCc2cccc(-c3ccc(-c4nc5cccc(C)c5[nH]4)cc3)c2)c1`, the inhibition in experiment [1] came to 11.9%; in experiment [2], 7.9%; in experiment [3] it was 8.52%.
Regarding `c1cc(CN2CCN(c3ccncc3)CC2)cc(-c2cccc(-c3nc4ccccc4[nH]3)c2)c1`, the inhibition in experiment [1] came to 2.65%; in experiment [2] it was 2.34%; in experiment [3], 1.32%.
As to `CCc1cc(NC2CCN(C)CC2)nc(Nc2cccc(OC)c2)n1`, the results for the inhibition in experiment [1], in experiment [2] and in experiment [3] were 15%, 10% and 6.53%, respectively.
For `Cc1cc(N[C@@H](Cc2ccccc2)C(=O)NCc2cccs2)nc(NCCOc2ccccc2)n1`, the inhibition in experiment [1] turned out to be 8.74%; in experiment [2], 10.4%; in experiment [3], 5.27%.
In the same order, the values of `C=CCn1c(C)cc(C(=O)COc2ccc(S(=O)(=O)N3CCOCC3)cc2[N+](=O)[O-])c1C` are 2.97%, 0.91% and 0.84%.
Regarding `COc1ccc(CNCc2ccc(-c3cccc(-c4nc5cccc(C)c5[nH]4)c3)cc2)cc1`, the figures for the inhibition in experiment [1], in experiment [2] and in experiment [3] were 2.87%, 1.37% and 0.41%, respectively.
Turning to `CCNc1cc(C(=O)N[C@@H](Cc2ccccc2Cl)[C@H](O)CNC(C)CCCC(C)C)cc(N2CCCCS2(=O)=O)c1` (stereo partly specified), the inhibition in experiment [1] is -2.6%; in experiment [2], 0.93%; in experiment [3], -2.24%.
Take `COc1ccc2[nH]cc(C3CCN(CCCCCNC(=O)c4ccc(-c5ccccc5)cc4)CC3)c2c1`: the inhibition in experiment [1] was found to be 4.24%; in experiment [2], 3.36%; in experiment [3], 2.9%.
Turning to `FC(F)(F)c1cccc(CNC2CCN(CC3CCCCC3)CC2)c1`, the inhibition in experiment [1] amounted to 5.19%; in experiment [2] it was 4.53%; in experiment [3], 3.27%.
For `CCN1CCC(N(Cc2ccc(-c3ccc(C(F)(F)F)cc3)cc2)C(=O)Cn2c(CCc3cccc(F)c3F)cc(=O)c3c2CCC3)CC1`, the results for the inhibition in experiment [1], in experiment [2] and in experiment [3] were 1.27%, 0.83% and 0.64%, respectively.
On to `CC(=O)Nc1ccc(CN(Cc2ccc(OC(C)(C)C)cc2)Cc2ccc3c(c2)OCCO3)cc1`, for which the figures for the inhibition in experiment [1], in experiment [2] and in experiment [3] were 7.25%, 3.27% and 6.45%, respectively.
